Test results: PubChem BioAssay (Tox21)
Records with an inconclusive call do not appear. Calls of active or inactive are those of the source. Unless noted, calls come from the whole dose curve.

assay: qHTS assay for small molecule disruptors of the mitochondrial membrane potential - cell viability (AID 720634); settings: HepG2 viability, ATP luminescence (CellTiter-Glo), 1 h; series mostly up to 83.2 µM; activity change, negative = cytotoxicity: at the top concentration;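 note: human HepG2 liver cancer cells; nearly all actives have a fitted effect of over 20% in size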
Outline: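 After overnight attachment at 37 C, HepG2 cells received compound or DMSO vehicle for 1 hr. Viability is then taken from ATP-driven luminescence following a 30 min room-temperature CellTiter-Glo step.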
% is set by controls: 0 for no effect and ±100 for the full control effect.

Row | SMILES | activity change, negative = cytotoxicity
1 | C=CC(C)(CCC=C(C)C)OC(=O)CC (stereo not given) | 3.88% (inactive)
2 | CC(C)(C)C(=O)Oc1ccc(S(=O)(=O)Nc2ccccc2C(=O)NCC(=O)O)cc1 | -15.5% (inactive)
3 | CC(N)C12CC3CC(CC(C3)C1)C2 (stereo not given) | 9.16% (inactive)
4 | O=C(O)c1cc(C(=O)O)cc(C(=O)O)c1 | -15.4% [at 95.3 µM] (inactive)
5 | CCC(=O)OCc1ccccc1 | 13.6% (inactive)
6 | COc1cc(C(=O)OC(COCCC(C)C)CN2CCOCC2)cc(OC)c1OC (stereo not given) | 2.44% (inactive)

assay: qHTS assay for small molecule disruptors of the mitochondrial membrane potential (AID 720635; active = well fitted inhibition curve with a large enough effect in the signal ratio in the repeat runs; the % refers to the signal ratio; note: potency is the fitted concentration of half-maximal effect); settings: HepG2 mitochondrial membrane potential, Mito-MPS dye ratio; series mostly up to 83.2 µM; ratio activity, negative = MMP loss: at the top concentration
Outline: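 Mitochondrial membrane potential tracked with Mito-MPS dye, red aggregates (ex 540/em 590 nm) against green monomers (ex 490/em 535 nm). Compound treatment 1 hr at 37C, dye 30 min in HepG2.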

Row | SMILES | ratio activity, negative = MMP loss | Potency
7 | CCCCS(=O)(=O)N[C@@H](Cc1ccc(OCCCCC2CCNCC2)cc1)C(=O)O | -6.76% (inactive) | –
8 | COC(=O)Nc1ccc(Cl)c(Cl)c1 | – | 60.8 µM (active)
9 | CC[C@H]1OC(=O)[C@H](C)[C@@H](O[C@H]2C[C@@](C)(OC)[C@@H](O)[C@H](C)O2)[C@H](C)[C@@H](O[C@@H]2O[C@H](C)C[C@H](N(C)C)[C@H]2O)[C@](C)(OC)C[C@@H](C)C(=O)[C@H](C)[C@@H](O)[C@]1(C)O | 29.1% (inactive) | –
10 | O=C(O)c1cc(C(=O)O)cc(C(=O)O)c1 | 29.2% [at 95.3 µM] (inactive) | –
